PubChem BioAssay
The source made the active and inactive calls.

What was measured:
[1] = compounds binding Alexa647 anti-His antibody – biochemical, small-molecule microarray, 635 nm fluorescence, artefact control for SMM control protein annotation, primary screen (AID 1128); settings: higher = more signal;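 note: score merges feature fluorescence with signal-to-noise for each printed compound spot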
[2] = system: Human papillomavirus type 1a E7 protein (residues 1-88); experiment: HPV1a E7 small-molecule binders, primary screen, biochemical, small-molecule microarray, residues 1-88, 635 nm (AID 1129); settings: small-molecule microarray binding, fluorescence 635 nm; higher = more signal
[3] = molecular target: Focal adhesion kinase 1 (Homo sapiens) (UniProt Q05397); experiment: PTK2 protein binding on printed compound slides – biochemical, small-molecule microarray, 635/667 nm fluorescence, BSA, DTT, primary screen (AID 1130); settings: 635 nm fluorescence, higher = more signal;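 note: composite of spot emission at 667 nm and signal to noise over triplicate slides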
Chain of Focal adhesion kinase 1 (Homo sapiens) (Q05397 whole entry, looked up): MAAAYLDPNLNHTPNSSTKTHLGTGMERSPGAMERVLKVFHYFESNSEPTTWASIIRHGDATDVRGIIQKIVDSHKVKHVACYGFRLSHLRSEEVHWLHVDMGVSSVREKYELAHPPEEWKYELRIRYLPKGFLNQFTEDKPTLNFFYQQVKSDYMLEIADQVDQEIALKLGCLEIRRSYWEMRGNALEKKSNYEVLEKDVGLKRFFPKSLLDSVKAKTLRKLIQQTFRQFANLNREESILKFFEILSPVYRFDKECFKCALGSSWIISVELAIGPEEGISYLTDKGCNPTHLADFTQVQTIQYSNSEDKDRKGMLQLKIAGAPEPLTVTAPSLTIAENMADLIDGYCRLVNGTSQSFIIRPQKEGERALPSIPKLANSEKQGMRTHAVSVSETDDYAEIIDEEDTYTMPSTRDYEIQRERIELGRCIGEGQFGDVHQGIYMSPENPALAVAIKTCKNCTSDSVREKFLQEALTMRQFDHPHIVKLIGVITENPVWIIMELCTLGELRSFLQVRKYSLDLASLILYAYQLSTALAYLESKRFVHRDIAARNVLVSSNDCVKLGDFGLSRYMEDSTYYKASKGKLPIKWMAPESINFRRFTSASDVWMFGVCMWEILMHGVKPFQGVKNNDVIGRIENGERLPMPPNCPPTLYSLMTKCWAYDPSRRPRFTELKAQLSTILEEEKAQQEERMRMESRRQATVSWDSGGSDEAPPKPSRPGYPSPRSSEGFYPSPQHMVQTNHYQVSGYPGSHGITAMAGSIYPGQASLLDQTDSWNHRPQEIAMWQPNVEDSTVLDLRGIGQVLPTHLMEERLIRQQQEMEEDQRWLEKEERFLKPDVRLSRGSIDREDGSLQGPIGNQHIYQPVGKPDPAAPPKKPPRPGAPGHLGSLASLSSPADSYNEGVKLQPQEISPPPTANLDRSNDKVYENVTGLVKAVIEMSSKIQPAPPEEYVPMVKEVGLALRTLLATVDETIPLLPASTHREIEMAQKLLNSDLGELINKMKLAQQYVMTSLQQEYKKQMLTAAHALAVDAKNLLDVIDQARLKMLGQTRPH

[4] = system: Fibrinogen (Alexa647-labelled); experiment: Alexa647-fibrinogen binding to printed small molecules – biochemical, small-molecule microarray, 635/667 nm fluorescence, artefact control for SMM control-protein annotation, profiling panel (AID 1131); settings: fibrinogen-A647 binding fluorescence, higher = more signal;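 note: z-score merges 667 nm fluorescence with per-spot signal-to-noise over triplicate slides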
[5] = molecular target: Follistatin (Homo sapiens) (UniProt P19883); experiment: FST protein binding to printed compounds – biochemical, small-molecule microarray, 635/667 nm fluorescence, primary screen (AID 1132); settings: 635 nm fluorescence, higher = more signal
Chain of Follistatin (Homo sapiens) (P19883 whole entry, looked up): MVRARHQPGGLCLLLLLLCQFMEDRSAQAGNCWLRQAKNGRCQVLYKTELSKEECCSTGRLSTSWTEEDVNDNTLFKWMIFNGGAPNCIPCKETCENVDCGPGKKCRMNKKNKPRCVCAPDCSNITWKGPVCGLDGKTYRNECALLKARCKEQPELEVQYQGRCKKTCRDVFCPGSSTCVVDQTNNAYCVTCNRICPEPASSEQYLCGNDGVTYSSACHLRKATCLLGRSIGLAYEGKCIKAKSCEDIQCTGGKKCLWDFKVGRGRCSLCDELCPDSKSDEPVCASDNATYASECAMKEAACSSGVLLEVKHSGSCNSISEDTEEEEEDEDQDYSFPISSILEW

[6] = molecular target: Fibroblast growth factor 2 (Homo sapiens) (UniProt P09038); experiment: basic fibroblast growth factor binding to printed compounds – biochemical, small-molecule microarray, 635/667 nm fluorescence, primary screen (AID 1133); settings: FGF2, fluorescence 635/667, higher = more signal
Chain of Fibroblast growth factor 2 (Homo sapiens) (P09038 whole entry, looked up): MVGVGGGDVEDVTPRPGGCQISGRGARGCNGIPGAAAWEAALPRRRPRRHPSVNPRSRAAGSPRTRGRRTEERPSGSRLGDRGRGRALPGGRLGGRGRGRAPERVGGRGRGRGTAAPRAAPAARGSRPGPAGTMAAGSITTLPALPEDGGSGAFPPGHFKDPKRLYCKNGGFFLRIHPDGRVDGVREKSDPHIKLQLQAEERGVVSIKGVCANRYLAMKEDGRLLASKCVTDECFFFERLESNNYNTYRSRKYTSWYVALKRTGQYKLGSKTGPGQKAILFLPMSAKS

[7] = JC-1 mitochondrial potential readout, lung cancer cells – cell-based, A549, JC-1 fluorescence, basal, 24 h, 100 nL, profiling panel (AID 1138); settings: higher = more signal;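 note: A549 lung adenocarcinoma cells under basal conditions with no added stimulus; test concentration not given here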
[8] = system: Lefty1; experiment: Lefty1 protein binding to printed compounds – biochemical, small-molecule microarray, 635/667 nm fluorescence, primary screen (AID 1139); settings: fluorescence 635/667, higher = more signal
[9] = system: wheat germ agglutinin (Triticum aestivum), Alexa647-labelled; experiment: Alexa647-WGA lectin binding to printed small molecules – biochemical, small-molecule microarray, 635/667 nm fluorescence, artefact control for SMM control-protein annotation, profiling panel (AID 1140); settings: WGA-A647 binding, 635 nm fluorescence, higher = more signal;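 note: score merges 667 nm feature emission with signal to noise over triplicate slides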
[10] = molecular target: Luciferin 4-monooxygenase (Photinus pyralis) (UniProt P08659); experiment: inhibition of purified Photinus pyralis luciferase – biochemical, luminescence, purified enzyme, 2006 set, primary screen (AID 1141); settings: purified firefly luciferase, SteadyGlo luminescence, 30 min; higher = more signal, called active from +8 up or from −8 down;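 note: cell-free assay with purified firefly luciferase at 100 ng per well in PBS; test concentration not given here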
Chain of Luciferin 4-monooxygenase (Photinus pyralis) (P08659 whole entry, looked up): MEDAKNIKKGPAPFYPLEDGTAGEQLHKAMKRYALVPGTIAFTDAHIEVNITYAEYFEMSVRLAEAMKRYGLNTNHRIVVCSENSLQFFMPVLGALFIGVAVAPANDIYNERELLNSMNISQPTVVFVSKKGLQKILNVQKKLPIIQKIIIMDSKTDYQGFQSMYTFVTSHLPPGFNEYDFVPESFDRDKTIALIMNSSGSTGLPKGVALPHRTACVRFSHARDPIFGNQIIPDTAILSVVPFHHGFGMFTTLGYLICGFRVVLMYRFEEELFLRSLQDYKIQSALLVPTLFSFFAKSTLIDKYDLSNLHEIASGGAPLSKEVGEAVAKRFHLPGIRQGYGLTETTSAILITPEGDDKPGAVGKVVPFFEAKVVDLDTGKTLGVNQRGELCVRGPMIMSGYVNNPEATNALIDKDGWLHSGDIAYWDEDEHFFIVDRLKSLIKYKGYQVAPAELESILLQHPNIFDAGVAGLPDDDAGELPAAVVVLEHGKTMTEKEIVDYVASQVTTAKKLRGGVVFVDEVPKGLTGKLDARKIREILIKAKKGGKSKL

Row | SMILES | composite z-score [1] | composite z-score [2] | composite z-score [3] | composite z-score [4] | composite z-score [5] | composite z-score [6] | z-score [7] | composite z-score [8] | composite z-score [9] | z-score [10]
1 | COc1ccc(C(=O)Nc2ccc(CN3C(=O)[C@@]4(O[C@@H](CC(=O)N(CCO)Cc5ccccc5)[C@H]([Si](C)(C)c5ccc(OC)cc5)[C@H]4C)c4ccccc43)cc2)cc1 | 0.757 | 0.066 | 0.385 | 0.0715 | 0.35 | 0.936 | -0.266 | 1.11 | 1.1 | 0.594 (inactive)
2 | Cc1ccc(S[C@]2(C(=O)NCCN3CCOCC3)CC(=O)N(C(C)C)[C@@H]2c2ccc(CO)cc2I)cc1 | -1.03 | -0.636 | 0.218 | -1.09 | -0.453 | -0.706 | 1.94 | -0.816 | -0.581 | -1.3 (inactive)
3 | O=C1C2C=CC(C(O)C(c3ccccc3)c3ccccc3)N(Nc3ccccc3F)C2C(=O)N1c1ccccc1 (stereo not given) | 1.65 | 1.24 | 0.22 | 0.97 | 1.2 | 0.158 | -1.18 | 0.667 | 1.1 | 0.294 (inactive)
4 | CCCCC(=C=CC[C@H](O)c1cccc(OCCO)c1)C[C@H](O)c1cc(Cl)cc(Cl)c1O | 0.172 | 0.559 | -0.0043 | 0.489 | 1.11 | 0.272 | 0.691 | 1.46 | 0.749 | -0.677 (inactive)
5 | CCOC(=O)C[C@H]1[C@H](OC(=O)c2cc3ccccc3oc2=O)[C@@H](NC(=O)Cc2ccc(OC)cc2)c2cc(OCCCO)ccc2N1C(=O)Cc1ccc(OC)cc1 | -0.279 | -0.624 | 0.122 | 1.03 | 0.705 | 0.453 | -0.202 | 0.983 | 0.348 | 0.827 (inactive)
6 | CC(CO)N1C(=O)[C@@H]2[C@H]3C(=O)OCC=C[C@H]3OC23C=CCN(c2ccc4ccccc4c2)C(=O)[C@@H]13 (stereo not given in full) | -0.786 | -1.21 | 0.204 | -1.83 | -2.31 | -1.55 | 0.599 | -2.07 | -0.515 | -0.0768 (inactive)
7 | COc1ccc(CCNC(=O)[C@@]2(c3ccc([N+](=O)[O-])cc3)CC(=O)N(C3CCCCC3)[C@@H]2c2ccc(CO)cc2I)cc1 | 0.312 | 1.19 | 0.338 | -0.0396 | 1.04 | 1.24 | 3.1 | 0.0241 | 0.402 | -1.28 (inactive)
8 | COCCOC(=O)N1C(=O)[C@@]2(c3ccccc31)[C@H](C(=O)Nc1nc3ccccc3s1)[C@H]1C(=O)O[C@H](c3ccccc3)[C@H](c3ccccc3)N1[C@@H]2c1ccccc1OCCO | 1.55 | 1.19 | -0.0016 | 0.941 | 1.17 | 0.676 | -2.3 | 0.42 | 1.19 | -0.653 (inactive)
9 | CCOC(=O)C[C@H]1[C@H](OC(=O)c2ccc(-c3ccccc3)cc2)[C@@H](NC(=O)c2ccc(-c3ccccc3)cc2)c2cc(OCCCO)ccc2N1C(=O)c1ccccc1 | 0.0004 | 1.09 | 1.03 | 0.856 | 0.627 | 0.64 | 0.392 | 0.627 | 0.792 | -0.339 (inactive)
10 | CC(C)c1ccc(NN2C(C(O)C3=C[C@H]4C[C@@H](C3)C4(C)C)C=CC3C(=O)N(c4ccccc4)C(=O)C32)cc1 (stereo not given in full) | 0.57 | 1.07 | 0.0505 | 0.953 | 1.11 | 0.248 | -0.894 | 0.605 | 0.632 | -1.77 (inactive)
11 | CC(C)(C)OC(=O)CC[C@@]1(C(=O)N2CCOCC2)N=C(c2ccc(OCCCO)cc2)O[C@@H]1c1ccccc1CN=[N+]=[N-] | 3.27 | 1.26 | 0.855 | 0.949 | 1.4 | 1.76 | 0.193 | -0.271 | 0.898 | -1.2 (inactive)
12 | O=C1NC(=O)C2C1C=CC(C(O)C(O)CO)N2Nc1ccccn1 (stereo not given) | 0.37 | 0.434 | -0.201 | 0.485 | 0.176 | -0.0885 | 0.767 | 0.0364 | 0.333 | -1.41 (inactive)
13 | C=CCC(OC(C)=O)[C@@H]1[C@@H](N(Cc2ccc(-c3ccccc3)cc2)C(=O)Cc2ccc(OC)cc2)c2cc(OCCCO)ccc2N1C(=O)c1ccc2ccccc2c1 (stereo not given in full) | -0.365 | -0.168 | -0.0078 | 0.186 | 0.458 | 0.338 | 0.865 | 0.146 | 0.266 | 0.161 (inactive)
14 | C=C(CCCC)C(=O)CC[C@H](OC(=O)c1ccccc1-c1ccccc1C(=O)O)c1cccc(OCCO)c1 | -0.413 | -0.298 | -0.194 | -0.435 | -0.0662 | 0.591 | 0.15 | 0.191 | -0.373 | -0.755 (inactive)
15 | CC(C)C[C@H]1NC(=O)CNC(=O)[C@@]23C(=O)N[C@@H](Cc4ccccc4)C2[C@H](C)[C@@]2(C)O[C@H]2C3/C=C/C/C=C\CNC1=O (stereo not given in full) | 0.0845 | 0.0956 | -0.419 | -0.304 | 0.67 | 0.0369 | -0.0605 | 0.438 | 0.813 | 0.151 (inactive)
16 | CC1CC/C=C\[C@H]2OC34C=CCN(CCN5CCOCC5)C(=O)[C@H]3N(C(CO)C(C)C)C(=O)[C@@H]4C2C(=O)O1 (stereo not given in full) | -0.622 | -0.033 | -0.125 | -0.248 | -0.277 | -0.3 | 0.302 | 0.544 | -0.281 | -0.723 (inactive)
17 | O=C1C2C=CC(C(O)C3CCCCC3)N(Nc3ccccc3F)C2C(=O)N1c1ccccc1 (stereo not given) | 1.87 | 1.23 | 1.76 | 1.01 | 1.17 | -0.494 | -0.791 | 0.168 | 0.682 | -1.02 (inactive)
18 | C[C@]12C(=O)N(CCO)[C@@H]3C(=O)N(c4ccc(Cl)cc4)CC=CC31O[C@@H]1/C=C\CCCOC(=O)C12 (stereo not given in full) | -0.415 | -0.639 | -0.422 | -0.333 | -0.178 | -0.711 | -0.574 | -0.185 | -0.839 | -0.0708 (inactive)
19 | C=CCNC(=O)[C@H]1[C@@H]2C(=O)O[C@@H](c3ccccc3)[C@@H](c3ccccc3)N2[C@@H](c2ccc(O)cc2)[C@]12C(=O)Nc1ccc(C#CCC(C(=O)OC)C(=O)OC)cc12 | 2.01 | 1.08 | 0.144 | -0.078 | 0.636 | 0.497 | 0.243 | 0.0372 | -0.0126 | -1.37 (inactive)
20 | COCCCNC(=O)[C@@]1(CCC(=O)OC(C)(C)C)N=C(c2ccc(OCCCO)cc2)O[C@H]1c1ccccc1 | 2.41 | 1.22 | 0.0039 | 0.986 | 1.36 | 0.295 | 1.42 | -0.568 | 0.597 | -0.173 (inactive)
21 | CC[C@@H](O[Si](C#C[Si](C(C)C)(C(C)C)C(C)C)(C(C)C)C(C)C)c1cn([C@H](CO)Cc2ccccc2)nn1 | 0.0554 | 0.339 | 0.324 | 0.412 | 0.448 | 0.729 | -0.208 | 1.21 | 0.884 | 0.635 (inactive)
22 | CCCC[C@@H](O)C1=C(C)Cn2c(=O)n(-c3ccccc3)c(=O)n2[C@H]1CO | -0.237 | -0.432 | -0.137 | -0.926 | -0.355 | 0.0632 | 2.01 | 0.0378 | 0.502 | -1.32 (inactive)
